From PubChem
Rows were chosen to be rich in hits. Some 4.1% of all compounds tested hit in one or more screens of this group.
Casp6 inh: blocks human caspase-6 cleavage activity. 350,000 compounds, 0.53% hits. purified caspase-6, Z-VEID-R110 cleavage fluorescence. inhibition, % at 12.5 µM. AID 686996;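 active = mean inhibition across replicates at least about 35%, with every replicate also reaching that limit, limit read from the data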;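 note: 0% = median of neutral control wells and 100% = no fluorescence left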
Target sequence (P55212 24-179 limits assumed): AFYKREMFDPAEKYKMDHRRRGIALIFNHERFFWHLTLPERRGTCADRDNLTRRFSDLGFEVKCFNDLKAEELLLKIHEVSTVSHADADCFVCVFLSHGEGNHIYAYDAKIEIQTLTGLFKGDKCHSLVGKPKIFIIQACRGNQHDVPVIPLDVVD
Target sequence (P55212 194-293 limits assumed): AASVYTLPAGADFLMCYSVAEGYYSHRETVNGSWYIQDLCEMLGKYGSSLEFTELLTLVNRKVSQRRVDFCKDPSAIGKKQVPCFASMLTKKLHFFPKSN
HIV Env fusion: inhibitors of HIV Env-mediated cell fusion; inhibition, % at 12.3 µM; HeLa-JRFL Env/CEM21 cell fusion, luciferase; 360,000 compounds, 1.1% hits; AID 651610;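 active = mean replicate inhibition score of at least 50 and every replicate individually at or above 50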;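 note: 0% = plate neutral controls and 100% = maraviroc near 300 nM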
F508del corr: CFTR F508del correction in bronchial cells; 350,000 compounds, 0.36% hits; activity (quench increase), % at 7.58 µM; AID 720511; CFBE cells, YFP halide quenching; stimulated with forskolin plus potentiator P3; % fluorescence drop versus neutral controls;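 active = mean added fluorescence quench of at least 8% versus neutral control, with both replicates also reaching 8%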;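 note: cells transiently co-express mutant CFTR-F508del with the halide-sensitive YFP; corrector assay measuring rescue of mutant channel to the surface after 24 h compound exposure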
ALR inh: human ALR oxidase inhibition via reduced H2O2. P55789. purified ALR, DTT oxidation, H2O2 HRP-luminol luminescence. inhibition, % (no concentration beside the values). 290,000 compounds, 3.8% hits. AID 485317;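 active = mean replicate inhibition above about 79%, with every replicate also reaching it, limit read from the data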
Target sequence (P55789 whole entry, looked up): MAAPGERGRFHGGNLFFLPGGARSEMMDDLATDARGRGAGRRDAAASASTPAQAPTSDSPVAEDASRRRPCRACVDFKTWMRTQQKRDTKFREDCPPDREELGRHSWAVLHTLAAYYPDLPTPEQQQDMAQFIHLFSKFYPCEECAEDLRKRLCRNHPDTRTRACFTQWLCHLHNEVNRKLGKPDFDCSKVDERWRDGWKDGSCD
NSD2 inh: blocks human histone methyltransferase NSD2; O96028; NSD2 peptide methylation, AlphaScreen, 120 min; inhibition, % at 12.5 µM; 310,000 compounds, 0.54% hits; in the data active = inhibition above about 50%
PglD DTNB: blocks C. jejuni PglD acetyltransferase activity. 360,000 compounds, 0.098% hits. inhibition, % at 12.5 µM. purified PglD enzyme, DTNB colorimetric CoA detection; in the data active = inhibition above about 16%, passing the limit was not always enough
An asterisk follows results filed as active; . = no result shown; [ ] = remark or other dose.

SMILES | Casp6 inh | HIV Env fusion | F508del corr | ALR inh | NSD2 inh | PglD DTNB
O=S(=O)(/N=S1/CC=CCN1S(=O)(=O)c1ccccc1)c1ccccc1 (stereo unspecified) | . | . | . | 99* | . | .
COCC(=O)N1C[C@H]2[C@@H](c3ccccc31)[C@@H](CO)N2Cc1ccc(OC)cc1 | 0 | . | 6 | . | . | -3
O=C(CN1CCOc2ccccc21)NCc1cccs1 | . | -7 | . | 99* | 5 | 0
OC[C@H]1Nc2ccc(C#Cc3ccc(F)cc3)cc2[C@@H]2[C@H]1CCN2Cc1nccs1 | . | . | 1 | . | . | 0
COC(=O)c1ccc(NC(=O)c2ccc(F)cc2)o1 | . | . | . | 27 | 2 | 0
CNC[C@@H]1OCCCC[C@H](C)Oc2ccc(NC(=O)c3ccncc3)cc2C(=O)N([C@@H](C)CO)C[C@H]1C | . | 21[16.7 µM] | 1 | . | . | .
CCn1c(CCCNC(=O)c2cccs2)nc2ccccc21 | -2 | . | 0 | 98* | . | -1
C[C@@H]1CCCCO[C@H](CN(C)C)[C@H](C)CN([C@H](C)CO)C(=O)c2cc(NC(=O)Nc3cccc4ccccc34)ccc2O1 | -6 | -10[16.7 µM] | -2 | . | . | 3
Cc1ccc(-c2nc3cnccn3c2Nc2c(C)cccc2C)o1 | 0 | -38 | -2 | 98* | . | -2
CC(=NNC(=S)N1CC2CCC(CC2)C1)c1ccccn1 | . | 9 | 6 | . | 19 | -4
Cc1noc(C)c1NC(=O)Nc1ccc2c(c1)C(=O)N([C@@H](C)CO)C[C@H](C)[C@@H](CN(C)C(=O)Nc1cccc3ccccc13)OCCCC[C@@H](C)O2 | . | 1[16.7 µM] | 2 | . | . | -1
COc1cc(C=C2C(=O)c3ccccc3C2=O)cc(OC)c1OC | 5 | -19 | 1 | 97* | 41 | 0
CO[C@H]1CN(C)C(=O)c2ccc(NS(=O)(=O)c3ccc(C)cc3)cc2OC[C@H](C)NC[C@@H]1C | -1 | 4[16.7 µM] | -2 | . | . | .
C(=N\Nc1nc2ccccc2[nH]1)/c1ccncc1 | . | 7 | 1 | 98* | -2 | .
COc1ccccc1CNC(=O)c1cccc(N(C)C)c1 | . | . | . | 42 | -3 | 3
C/C=C/c1ccc([C@H]2[C@@H](CO)N(C(=O)COC)[C@@H]2CNC(=O)CC)cc1 | -1 | . | 8.3* | . | . | -1
CO[C@H]1CN(C)C(=O)c2ccc(NC(=O)c3ccccc3F)cc2OC[C@@H](C)NC[C@@H]1C | 2 | -9[16.7 µM] | 0 | . | . | 1
CC(=O)N1CCN=C1SCc1ccccc1F | 2 | -19 | 0 | 99* | . | -5
CCOC(=O)CSc1nnc2n(C3CCCCC3)c(=O)c3c4c(sc3n12)CCCC4 | 22 | . | -3 | -1 | -2 | -4
CC(=O)Oc1cc(C(=O)OCC(=O)NC23CC4CC(CC(C4)C2)C3)cc(OC(C)=O)c1OC(C)=O | 41* | . | 10* | . | . | 2
CC=Cc1ccc2n(c1=O)C[C@H]1[C@H](CO)[C@@H](C(=O)NC3CCC3)[C@@H]2N1C(=O)c1cnccn1 (mixture of isomers) | . | . | 3 | . | . | .
Cc1cc(=O)n2cc(-c3ccccc3)nc2[nH]1 | . | -113 | . | 87* | -1 | .
COCC(=O)N(C)C[C@H]1Oc2ncc(C3=CCCCC3)cc2C(=O)N([C@@H](C)CO)C[C@@H]1C | 2 | -2[16.7 µM] | -2 | . | . | 2
Cc1ccc(-c2nc(NCCCO)c3ccccc3n2)cc1 | -5 | -2 | . | 98* | 2 | -4
CCOc1ccc(N(CC(=O)Nc2ccccc2Cl)S(C)(=O)=O)cc1 | 2 | -146 | 4 | . | 0 | 7
SMILES | Casp6 inh | HIV Env fusion | F508del corr | ALR inh | NSD2 inh | PglD DTNB
O=C(Cc1nnc(NC(=O)c2ccccc2)s1)N/N=C\c1ccc(O)c(O)c1 | 4 | -1 | 0 | 63 | 68* | -1
COc1cccc(CNc2nc3cc(-c4ccccc4)sc3c(=O)n2C)c1 | 1 | 63* | 1 | . | 0 | -1
CC(C)C(=O)Nc1ccc2c(c1)C(=O)N(C)[C@H]1CC[C@@H](CC(=O)NC3CCCC3)O[C@@H]1CO2 | -3 | . | -2 | . | . | 4
C[C@@H]1CN([C@H](C)CO)C(=O)c2cc(-c3ccncc3)cnc2O[C@H]1CN(C)C(=O)C1CCC1 | . | -5[16.7 µM] | -3 | . | . | .
c1ccc(CN2C3=NCCN3c3ccccc32)cc1 | . | -28 | . | 96* | 0 | -6
CCN(CC)C(=N)/C(C#N)=N/Nc1ccc(C)cc1 | 0 | -47 | -3 | 99* | 2 | -15
COC(=O)C[C@@H]1CC[C@@H]2[C@H](COc3ccc(NC(=O)Nc4cccc(C)c4)cc3C(=O)N2C)O1 | 2 | 9[16.7 µM] | -1 | . | . | -1
COCC(=O)Nc1ccc2c(c1)C(=O)N(C)C[C@H](OC)[C@@H](C)CN(C(=O)c1ccccc1)[C@@H](C)CO2 | . | -7[16.7 µM] | 1 | . | . | 1
O=C(CSC1=NC(=O)C(Cc2ccccc2)C(=O)N1)Nc1ncccn1 (stereo unspecified) | . | -29 | . | . | 31 | .
CCNC(=O)C[C@@H]1CC[C@@H]2[C@H](COC[C@@H](O)CN2Cc2ccc(Cl)c(Cl)c2)O1 | -1 | . | 0 | . | . | 1
CC(=O)N1[C@H](CO)[C@@H](c2ccccc2)C12CN(C(=O)c1ccccn1)C2 | 3 | . | 0 | . | . | .
CCOC(=O)NC(=O)/C(C#N)=N\Nc1cccc(OC)c1 | 0 | 5 | -2 | 98* | 2 | .
COc1ccc(OC)c(NC(=S)NCCN2CCOCC2)c1 | -4 | -8 | -4 | -8 | 0 | .
N#Cc1ncc(C(F)(F)F)cc1Sc1ccc(N)cc1 | . | . | . | 82* | 1 | .
CCOC(=O)C1=C(c2ccccc2)NC(SCC(=O)Nc2cccc(C)c2)=C(C#N)C1c1ccco1 (stereo unspecified) | . | 111* | . | -3 | 12 | .
Nc1ccc(-c2nc3cc(N)ccc3o2)cc1 | -2 | -64 | -2 | 93* | -2 | 6
COc1ccc(N2C(=O)CSC2c2cccs2)cc1 (stereo unspecified) | . | 8 | . | 99* | -1 | .
COCCn1c(SCC#N)nnc1-c1ccccc1 | . | -24 | . | -13 | 1 | 6
O=C(/C=C/c1ccc([N+](=O)[O-])cc1)Nc1cccc(C(=O)Nc2ccccc2C(=O)O)c1 | 12 | 5 | 3 | 91* | 12 | 0
COc1ccc2c3c([nH]c2c1)[C@@H](CO)N(C(=O)CN1CCOCC1)CC31CCN(C(C)=O)CC1 | . | . | -3 | . | . | .
